High-throughput results from PubChem BioAssay.
SARS PLpro yeast: blocks SARS-CoV papain-like protease in a yeast assay | S. cerevisiae expressing SARS-CoV PLpro, growth rescue | Potency, µM (highest dose often 32.9 µM), for the others: at the highest dose activity, positive = growth rescue, hits mostly activators | hit rate 0.19% among 330,000 | AID 485353; calls by dose curve; further: 0% is about no effect; nearly all actives have a fitted effect of over 55% in size
LmPK inh: inhibitors of Leishmania mexicana pyruvate kinase; AID 1721; hit rate 0.37% among 290,000; Potency, µM (series often up to 57.5 µM), inactives show top-dose activity change, negative = inhibition, most hits filed as inhibitors; purified LmPK, Kinase-Glo ATP luminescence, 1 h; Q27686; further: on the % scale 0 is the no-effect control and ±100 the full control effect
Target sequence (Q27686 whole entry, looked up): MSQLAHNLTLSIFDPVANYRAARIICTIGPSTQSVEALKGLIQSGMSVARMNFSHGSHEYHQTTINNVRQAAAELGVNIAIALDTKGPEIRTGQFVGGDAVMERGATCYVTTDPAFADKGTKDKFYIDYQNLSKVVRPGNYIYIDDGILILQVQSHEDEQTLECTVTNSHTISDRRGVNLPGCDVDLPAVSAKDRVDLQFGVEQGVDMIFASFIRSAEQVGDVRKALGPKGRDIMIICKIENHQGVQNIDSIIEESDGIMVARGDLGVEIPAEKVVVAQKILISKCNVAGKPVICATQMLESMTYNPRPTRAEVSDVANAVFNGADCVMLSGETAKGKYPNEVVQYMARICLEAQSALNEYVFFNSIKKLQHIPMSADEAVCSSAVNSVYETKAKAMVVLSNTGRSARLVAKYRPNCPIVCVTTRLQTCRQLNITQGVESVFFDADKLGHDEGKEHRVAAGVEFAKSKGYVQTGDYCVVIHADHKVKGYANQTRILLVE
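Purified LmPK (0.1 nM) converted ADP (0.1 mM) to ATP with PEP (0.5 mM) in imidazole buffer pH 7.2 with KCl and MgCl2, 1 h at room temperature. ATP was read by Kinase-Glo luminescence; data normalized to uninhibited and no-enzyme controls.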
RE007 growth inh: less growth of the S. pombe RE007 Vpr strain. hit rate 0.21% among 360,000. Potency, µM (doses to about 92.2 µM), without a hit: at the highest dose activity change, negative = less growth, usual class: inhibitors. S. pombe RE007 Vpr strain, BacTiter-Glo ATP luminescence, 24 h; active means well fitted falling curve with a large enough effect; inconclusive means small, poorly fitted or top-dose-only effect; inactive means no such curve, though single readings can be large or run the other way; further: on the % scale 0 is the no-effect control and ±100 the full control effect; nearly all actives have a fitted effect of over 50% in size
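Fission yeast strain RE007, carrying one chromosomally integrated HIV-1 vpr copy, was seeded at OD 0.01 in PMG+AL medium with 23 nL pinned compound. After 24 h at 30 °C and 99% humidity, viability was read by BacTiter-Glo luminescence.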
AMA1 RON2 block: AMA1-RON2 (P. falciparum) interaction inhibition; AlphaScreen AMA1-biotinylated RON2 peptide binding; Potency, µM (highest dose often 58.2 µM), for the others: at the top dose activity change, negative = inhibition, usual class: inhibitors; hit rate 0.2% among 360,000; AID 720542;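 further: 0% = vehicle wells and -100% = peptide control; nearly all actives have a fitted effect of over 45% in size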
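AMA1 (3D7) with his tag at 25 nM final met compounds first, then biotinylated RON2 peptide at 25 nM; detection used donor plus acceptor beads, 10 µg/mL apiece, read by AlphaScreen after 30 min at room temperature.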
TbPYK inhibitor: inhibitors of Trypanosoma brucei pyruvate kinase | Q57TT1 | TbPYK enzyme, Kinase-Glo Plus ATP luminescence, 45 min | Potency, µM (top dose mostly 76.8 µM), inactives show top-dose activity, negative = inhibition, actives largely listed as inhibitors | hit rate 0.12% among 410,000 | AID 624173; further: on the % scale 0 is the no-effect control and ±100 the full control effect; nearly all actives have a fitted effect of over 50% in size
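In this concentration-response screen, enzyme-free wells defined baseline while DMSO plates tracked drift. Each reaction combined TbPYK, substrate, compound and 130 uM ADP for 45 min at room temperature. Kinase-Glo Plus luminescence gave the signal.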
Starred values were filed as active, the others as inactive; ? = inconclusive; . = no result shown; [ ] = another dose, or the depositor's remark. Sampled rows, rich in hits. Any-hit rate of the full collection: about 0.81%. Unless noted, the call rests on the fitted dose curve; in most records, active means well fitted curve in the direction sought with a large enough effect; inconclusive means small, poorly fitted or top-dose-only effect, or another doubt; inactive means no such curve, though single readings can be large; an effect the other way counts as inactive or inconclusive. Potency means the concentration at half of the fitted maximal effect.

SMILES	SARS PLpro yeast	LmPK inh	RE007 growth inh	AMA1 RON2 block	TbPYK inhibitor
Cc1ccc(/C=C/C(=O)NCc2ccc(S(N)(=O)=O)cc2)o1	0%	-2%	-6%	3%	10µM*
Cc1onc(-c2ccccc2)c1-c1n[nH]c(=S)n1-c1ccc(C(=O)O)cc1	10%	?	-23%	13%	?
COc1ccc(N=CC2=C(O)c3ccccc3C2=O)cc1	-8%	3.2µM*	16%	16%	-20%
COC(=O)c1ccc(N2C(=O)CC(N(C)CCc3ccc(OC)c(OC)c3)C2=O)cc1 (configuration not stated)	-29%	0%	7.9µM*	1%	-16%
Cc1cccc2nc(COc3ccc(-c4ccccc4)cc3)cn12	-2%	25µM*	.	.	.
CN1CCc2c(sc3c2c(=O)n(-c2ccccc2)c2nnc(SCc4ccccc4)n32)C1	1%	-10%	4%	-3%	32µM*
Cc1noc(C)c1C(=O)N1CCC[C@@]2(CCN(c3cccc(-c4ccccc4)c3)C2)C1	.	.	.	.	2%
CCN1CCN(C(=O)c2ccc(CS(=O)(=O)Cc3ccccc3Cl)o2)CC1	.	.	-10%	-9%	1%
Cc1csc(NC(=O)c2cccn2C)n1	-7%	18µM*	-27%	-9%	-24%
COc1cc(OC)c2c(c1)OC1Cc3cc(OC)c(OC)cc3C2O1 (configuration not stated)	.	2%[11.5 µM]	.	.	.
O=C(Nc1ccc(C(=O)N2CCCC2)cc1)c1ccc2c(c1)OCO2	-6%	16µM*	?	5%	1%
O=C1C(C=Nc2ccccc2)=C(O)c2ccccc21	-6%	3.5µM*	-23%	-8%	0%
CC(=O)c1ccc2c3c(ccc([N+](=O)[O-])c13)CC2	.	.	-19%	-5%	4%
Cc1ccc(-n2c(Cc3ccccc3)n[nH]c2=S)c(C)c1	0%	-12%	-23%	47%	10µM*
Cc1cccc(-n2c(-c3csc(C)c3)n[nH]c2=S)c1	7%	4.5µM*	5%	29%	?
Cc1ccc(/C=C2/NC(=O)N(Cc3ccccc3)C2=O)o1	-66%	-4%	45µM*	0%	?
Cc1ccc(/C=C/C(=O)NCCc2cccc(Cl)c2)o1	-12%	2%	10%	-5%	16µM*
COC(=O)C(CC(=O)c1ccc(Br)cc1)n1nc(C)cc1C (configuration not stated)	-17%	-7%	28µM*	-2%	?
CCOC(=O)c1ccc(NC(=O)CSc2nc(-c3ccc(F)cc3)cc(C(F)(F)F)c2C#N)cc1	.	.	.	.	-4%
COc1cc2c3c(c1)C(C)=CC(C)(C)N3C(=O)C2=O	-2%	3%	-8%	?	-5%
CCOC(=O)C1=Nc2ccccc2C1=[N+]=[N-]	-16%	-1%	0.25µM*	-4%	3%
O=C(O)Cc1cccc(-c2cc(CCCCCCc3ccc(O[C@H]4O[C@H](CO)[C@@H](O)[C@H](O)[C@@H]4O)c(-c4cccc(CC(=O)O)c4)c3)ccc2O[C@H]2O[C@H](CO)[C@@H](O)[C@H](O)[C@@H]2O)c1	.	.	.	.	3%
CCCOc1ccccc1-n1sc2c(c1=S)-c1cc(OC)cc3c1N(C(=O)C3=O)C2(C)C	-3%	2%	-1%	2.8µM*	1%
COc1ccc(N2CCN(c3ncnc4scc(-c5ccc(F)cc5)c34)CC2)cc1	-9%	-3%	-2%	13µM*	6%
Cc1cc(C)n(C2=NS(=O)(=O)c3ccccc32)n1	-1%	13µM*	11%	6%	-1%
SMILES	SARS PLpro yeast	LmPK inh	RE007 growth inh	AMA1 RON2 block	TbPYK inhibitor
C[C@]12CCC3C(CCC4=CC(=O)CC[C@@H]43)C1CCC2O (some centres not stated)	.	.	.	.	14%
CC(=O)Nc1cc(=O)c2cccnc2[nH]1	.	.	-12%	14µM*	-4%
Nc1nnnn1/N=C/c1ccc(O)cc1	9%	16µM*	-19%	-10%	-8%
Cc1cc(N=Nc2ccc(C)c(N=Nc3cc(C)c(N)cc3N)c2)c(N)cc1N	1%	20µM*	-15%	22µM*	-4%
Cc1cc(C)cc(NC(=O)c2cc(C)nc3ccccc23)c1	5%	-3%	-1%	29%	7%
Cc1cc(/C=C(\C#N)C(=O)OCC(=O)N(C)c2c(N)n(Cc3ccccc3)c(=O)[nH]c2=O)c(C)n1CC(C)C	.	.	-6%	-7%	-3%
O=C(/C(=C/O)N=Nc1ccccc1Cl)c1ccccc1	-3%	5%	?	?	-1%
COc1ccc(C2OCC(C)(C)CO2)cc1OC	.	.	5%	-2%	5%
COCCN(Cc1ccccc1)C(=O)c1cccc(S(=O)(=O)N2CCN(Cc3ccccc3)CC2)c1	.	.	-13%	88%	-5%
S=c1[nH]nc2ccc3ccccc3n12	.	.	-10%	110%	7.1µM*
O=C(CN1C(=O)COc2ccccc21)NCCCN1CCCCC1	12%	0%	-11%	-5%	-12%
CC1(C)CC(=O)C(C=NCCN2CCN(C3CC(=O)N(c4ccc(Cl)c(Cl)c4)C3=O)CC2)=C(O)C1 (configuration not stated)	-6%	4%	10µM*	81%	5%
COc1ccccc1N1CCN(/N=C\c2ccccc2)CC1	3%	21%	3%	-12%	5%
Cc1ccc(C(=O)CCNc2ccccc2)o1	.	-4%	11µM*	2%	4%
O=[N+]([O-])c1ccccc1CNCCCCCO	-7%	.	-9%	2%	-10%
Cc1cccc(N=C(NO)c2nonc2N)c1	10%	2%	1%	-4%	-5%
CC(=O)Nc1ccc(N=NN2CCOCC2)cc1	11µM*	-1%	12%	-2%	-17%
O=C1CCCc2c1sc1nc3n(c(=O)c21)CCCCC3	-13%	-8%	3%	-16%	4%
COc1ccccc1Nc1nc(N)nc(CSC(=S)N2CCN(c3ccccc3)CC2)n1	2%	-8%	-2%	-24%	-1%
COc1cc(OC)c2c(-c3ccccc3)cc(=O)oc2c1C(CCN1CCCCC1)c1ccc(N(C)C)cc1 (configuration not stated)	1%	7%	-10%	25µM*	-8%
Cc1ccc(CN(CC2CCCO2)C(=O)CN2C(=O)C(C(C)C)Oc3ccccc32)o1 (configuration not stated)	1%	6%	-2%	-6%	?
O=[N+]([O-])c1ccc(Cl)c(/C=N/n2c(COc3ccccc3)n[nH]c2=S)c1	-8%	5%	29%	62%	-22%
Cn1c(=O)c2c(nc3n(-c4ccc(O)cc4)c(-c4ccc(Br)cc4)cn23)n(C)c1=O	.	.	.	.	4%
CCOC(=O)c1c(C)n(-c2ccccc2)c2ccc(OC(=O)c3ccccc3Cl)cc12	.	.	.	.	14%
Cn1c(CN2CCN(c3ccc(Cl)cc3)CC2)nc2ccccc21	8.9µM*	2%	1%	7%	4%
